Reference: PubChem BioAssay AID588342 (National Center for Advancing Translational Sciences (NCATS), 2011)
The campaign covered roughly 360,000 compounds. About 25,000 (6.9%) were called active. A call without a number means that no potency is given here. Not shown: some 9% with an inconclusive outcome. This is one part of a sample in which actives are shown more often than they occur. Calls come from the whole dose curve; as a rule, active = well fitted inhibition curve with a large enough effect; inconclusive = small, poorly fitted or top-dose-only effect; inactive = flat fitted curve, though single readings scatter.

These compounds were tested against Luciferin 4-monooxygenase (Photinus pyralis) (UniProt P08659) (assay: qHTS profiling assay for firefly luciferase inhibitor/activator using purifed enzyme and Km concentrations of substrates (counterscreen for miR-21 project)). Conditions: purified FLuc, luminescence inhibition; series mostly up to 57.5 µM.
In short: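 Purified P. pyralis luciferase (10nM final) with 10uM D-luciferin and 10uM ATP (Km levels) in 50mM Tris acetate pH 7.5, 10mM Mg acetate, 0.01% Tween-20, 0.05% BSA; qHTS 6-point titration, ~60 µM downward; luminescence read.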
Note: nearly all actives have a fitted effect of over 55% in size.
Potency is the fitted concentration of half-maximal effect.

Chain of Luciferin 4-monooxygenase (Photinus pyralis) (P08659 whole entry, looked up): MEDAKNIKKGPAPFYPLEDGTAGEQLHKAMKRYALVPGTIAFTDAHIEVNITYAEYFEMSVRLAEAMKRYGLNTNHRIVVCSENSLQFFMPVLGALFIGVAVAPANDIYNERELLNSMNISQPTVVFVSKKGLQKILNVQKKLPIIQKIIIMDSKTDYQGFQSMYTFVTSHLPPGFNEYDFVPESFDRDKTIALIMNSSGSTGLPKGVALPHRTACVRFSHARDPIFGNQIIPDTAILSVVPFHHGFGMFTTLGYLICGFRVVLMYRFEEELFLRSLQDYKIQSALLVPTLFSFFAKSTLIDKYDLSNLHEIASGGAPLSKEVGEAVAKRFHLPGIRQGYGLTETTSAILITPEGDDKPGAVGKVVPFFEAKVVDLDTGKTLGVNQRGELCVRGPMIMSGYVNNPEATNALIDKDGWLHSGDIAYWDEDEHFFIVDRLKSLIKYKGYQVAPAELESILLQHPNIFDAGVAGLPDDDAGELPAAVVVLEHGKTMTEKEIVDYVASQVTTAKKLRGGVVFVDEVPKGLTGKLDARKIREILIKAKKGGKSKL

Q: For COc1cc(C(=O)N2CCN(c3ccc(Nc4ccc(C)cc4)nn3)CC2)cc(OC)c1OC, which Potency is on record?
A: inactive

Q: With CNC(=S)N/N=C/c1cn(Cc2ccc(C)cc2)c2ccccc12 as the compound, how does the Potency read?
A: inactive

Q: For Cc1ccc(NC(=O)C(=O)NCC(c2cccnc2)N2CCOCC2)cc1 (configuration not stated), which Potency is on record?
A: inactive

Q: Which Potency does the source give for Cc1cccc(N2CCN(C(=O)c3cc4c(=O)oc5ccccc5c4s3)CC2C)c1 (configuration not stated) here?
A: inactive

Q: Which Potency does the source give for COc1cc(OC)c(C(=O)OCC(=O)N2CC(=O)Nc3ccccc32)cc1OC here?
A: inactive

Q: Which Potency does the source give for CCn1nc(C(=O)NNC(=O)C2CSC3(C)CCC(=O)N23)c2ccccc2c1=O (configuration not stated) here?
A: inactive

Q: For O=C(/C=C/c1cccs1)NCc1cccnc1, which Potency is on record?
A: inactive

Q: How did the Potency turn out when COc1ccc(CCNC(=O)c2ccccc2OCc2ccccc2)cc1 was run?
A: inactive

Q: COc1ccc(NC(=O)NCc2ccc3c(c2)OCO3)c(OC)c1 was tested. Which Potency did it give?
A: inactive

Q: Cn1cccc1C(=O)N1CCc2ccccc2C1 was tested. Which Potency did it give?
A: inactive

Q: Cc1ccc(CN2CCC(CNC(=O)c3cnn(-c4ccccc4Cl)c3C3CCN(C(=O)OC(C)(C)C)CC3)CC2)cc1 was tested. Which Potency did it give?
A: inactive

Q: COc1ccc(NC(=O)c2ccc3nc(C(C)C)oc3c2)cc1OC was tested. Which Potency did it give?
A: inactive

Q: Cc1ccc(N2CC(c3nnc(Cc4ccccc4Cl)o3)CC2=O)cc1 (configuration not stated) was tested. Which Potency did it give?
A: inactive

Q: Which Potency does the source give for O=S(=O)(Cc1nnnn1-c1ccc(Br)cc1)c1ccc(F)cc1 here?
A: inactive

Q: With Cc1ccc(CN2CCC(CNC(=O)c3cnn(-c4ccc(C)cc4)c3C3CCN(C(=O)OC(C)(C)C)CC3)CC2)cc1 as the compound, how does the Potency read?
A: inactive

Q: With CCN(CC(=O)Nc1ccc(OC)cc1)C(=O)CSCc1ccc(C)cc1 as the compound, how does the Potency read?
A: inactive

Q: How did the Potency turn out when O=C(NCc1ccccc1)C(=O)NCC(c1ccco1)S(=O)(=O)c1ccc(Cl)cc1 (configuration not stated) was run?
A: inactive

Q: How did the Potency turn out when CCOC(=O)c1nnn(CC(=O)NC(=O)Nc2ccccc2F)c1C(=O)OCC was run?
A: inactive

Q: How did the Potency turn out when O=C(Nc1ccc(S(=O)(=O)N2CCCCC2)cc1)C1CCN(C(=O)c2ccc(F)cc2)CC1 was run?
A: inactive

Q: How did the Potency turn out when Cc1cc(N2CCOCC2)nc(-c2ccc(Br)cc2)n1 was run?
A: inactive

Q: Which Potency does the source give for O=C(O)c1ccc(/C=N/NC(=O)c2ccc(Br)cc2)cc1 here?
A: 15.1 µM (active)

Q: Which Potency does the source give for CCN(CC)c1ccc(/C=N/NC(=O)CNC(=O)c2cccs2)cc1 here?
A: 23.9 µM (active)

Q: Which Potency does the source give for Cc1ccc2cc(C#N)c(SCC(=O)NCC3CCCO3)nc2c1C (configuration not stated) here?
A: inactive

Q: For COC(=O)C1=C(C(=O)c2ccc(C)cc2)C(c2ccccc2)n2nnnc2N1 (configuration not stated), which Potency is on record?
A: inactive

Q: For Cc1ccc2oc3c(c(=O)c2c1)C(c1ccc(O)cc1)N(Cc1ccc2c(c1)OCO2)C3=O (configuration not stated), which Potency is on record?
A: inactive

Q: How did the Potency turn out when CCOc1ccc(S(=O)(=O)N(CC(=O)NCCSCc2ccc(C)cc2)c2ccccc2)cc1 was run?
A: inactive

Q: CCS(=O)(=O)c1ncc(N(Cc2ccc(F)cc2)Cc2ccco2)c(C(=O)Nc2cc(C)ccc2C)n1 was tested. Which Potency did it give?
A: inactive

Q: For Cc1cc(C)nc(Nc2n[nH]c(-c3ccccc3N)n2)n1, which Potency is on record?
A: 0.953 µM (active)

Q: With CC1(NC(=O)CCS(=O)(=O)c2ccc(Cl)cc2)CCS(=O)(=O)C1 (configuration not stated) as the compound, how does the Potency read?
A: inactive

Q: For O=C1/C(=C/c2ccc(F)cc2)SC(=S)N1CCCC(=O)N1CCCCC1CCO (configuration not stated), which Potency is on record?
A: inactive

Q: Which Potency does the source give for CCOC(=O)Cc1csc(SCC(=O)Nc2ccc(C)cc2F)n1 here?
A: inactive

Q: How did the Potency turn out when Cn1c(=O)cc(OCC(=O)N2CCN(c3ccccc3)CC2)c2ccccc21 was run?
A: inactive

Q: How did the Potency turn out when Cn1c(Nc2cccc(Cl)c2)nc2ccccc21 was run?
A: 26.9 µM (active)

Q: With Clc1ccc(COn2c(-c3ccc(Cl)cc3Cl)nc3ncccc32)cc1 as the compound, how does the Potency read?
A: inactive

Q: For Cc1cc(C)cc(NC(=O)c2cnc3sc(N4CCCC4)nn3c2=O)c1, which Potency is on record?
A: inactive

Q: Oc1ccc(C2Nc3cccc4cccc(c34)N2)cc1 was tested. Which Potency did it give?
A: 16.9 µM (active)

Q: For O=C(NCc1ccccc1)C1CCN(C(=O)Cc2ccccc2)CC1, which Potency is on record?
A: inactive
